# According to PubChem BioAssay AID1159580 (chemical genetic matrix, 2015):
# The campaign covered roughly 5,500 compounds. About 2,000 (36%) were called active. Not shown: some 18% with an inconclusive outcome. The list shows a part of the results. Unmarked numbers belong to inactive results. No stated cut-off is given here; in the data, active means normalized growth mostly below about 0.91 (no sharp cut-off); inconclusive means no clear call, values can overlap the other calls; inactive means mostly above about 0.92.
# Assay: chemical genetic growth profiling, strain panel (AID 1159580);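 further: tested at 20 µM; growth read once vehicle control cultures reached saturation at 30 °C; 1 = growth at the plate median or of vehicle wells; lower values mean less growth of the strain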
# Settings: S. cerevisiae deletion strains, growth OD
smiles,measurement,setting,value
CCN1CCN(c2cc3c(cc2F)c(=O)c(C(=O)O)cn3C2CC2)CC1,normalized growth,"locus YAL021C, strain ccr4, hits give low values",1.04
same,normalized growth,"locus YAL026C, strain drs2, hits give low values",1.01
same,normalized growth,"locus YAL030W, strain snc1, hits give low values",1.01
same,normalized growth,"locus YBL061C, strain skt5, hits give low values",1.01
same,normalized growth,"locus YBR009C, strain hhf1, hits give low values",1
same,normalized growth,"locus YBR023C, strain chs3, hits give low values",1.01
same,normalized growth,"locus YBR171W, strain sec66, hits give low values",1.02
same,normalized growth,"locus YBR231C, strain swc5, hits give low values",1.02
same,normalized growth,"locus YBR279W, strain paf1, hits give low values",1.01
same,normalized growth,"locus YCL011C, strain gbp2, hits give low values",1.01
same,normalized growth,"locus YCL016C, strain dcc1, hits give low values",0.997
same,normalized growth,"locus YCL061C, strain MRC1, hits give low values",1.01
same,normalized growth,"locus YCL069W, strain vba3, hits give low values",1.01
same,normalized growth,"locus YCR088W, strain abp1, hits give low values",1.01
same,normalized growth,"locus YDL005C, strain med2, hits give low values",1.02
same,normalized growth,"locus YDL040C, strain nat1, hits give low values",1.01
same,normalized growth,"locus YDR001C, strain nth1, hits give low values",1.01
same,normalized growth,"locus YDR069C, strain doa4, hits give low values",1
same,normalized growth,"locus YDR137W, strain rgp1, hits give low values",0.969
same,normalized growth,"locus YDR159W, strain sac3, hits give low values",1.01
same,normalized growth,"locus YDR195W, strain ref2",1.04
same,normalized growth,"locus YDR297W, strain sur2, hits give low values",1.01
same,normalized growth,"locus YDR334W, strain swr1, hits give low values",1.02
same,normalized growth,"locus YDR335W, strain msn5, hits give low values",1.03
same,normalized growth,"locus YDR392W, strain spt3, hits give low values",1
same,normalized growth,"locus YEL003W, strain gim4, hits give low values",1.01
same,normalized growth,"locus YEL037C, strain rad23, hits give low values",1.01
same,normalized growth,"locus YEL061C, strain CIN8 (second series), hits give low values",1.02
same,normalized growth,"locus YER015W, strain faa2, hits give low values",1.01
same,normalized growth,"locus YER016W, strain bim1, hits give low values",0.995
same,normalized growth,"locus YER111C, strain swi4, hits give low values",1.02
same,normalized growth,"locus YER155C, strain BEM2 (second series), hits give low values",1.01
same,normalized growth,"locus YFR010W, strain ubp6, hits give low values",1.01
same,normalized growth,"locus YGL167C, strain pmr1, hits give low values",1.02
same,normalized growth,"locus YGL173C, strain kem1, hits give low values",1
same,normalized growth,"locus YGL227W, strain vid30, hits give low values",1.01
same,normalized growth,"locus YGL240W, strain doc1, hits give low values",0.997
same,normalized growth,"locus YGL253W, strain hxk2, hits give low values",1.01
same,normalized growth,"locus YHR013C, strain ard1, hits give low values",1.04
same,normalized growth,"locus YHR027C, strain rpn1, hits give low values",1.02
same,normalized growth,"locus YHR030C, strain SLT2, hits give low values",0.992
same,normalized growth,"locus YHR079C, strain IRE1, hits give low values",0.986
same,normalized growth,"locus YHR142W, strain chs7, hits give low values",1.02
same,normalized growth,"locus YJL092W, strain hpr5, hits give low values",1.01
same,normalized growth,"locus YJL095W, strain BCK1 (second series), hits give low values",1.02
same,normalized growth,"locus YJL095W, strain BCK1, hits give low values",0.995
same,normalized growth,"locus YJL115W, strain asf1, hits give low values",0.989
same,normalized growth,"locus YJL129C, strain trk1, hits give low values",1.03
same,normalized growth,"locus YJL154C, strain vps35, hits give low values",1.02
same,normalized growth,"locus YJL164C, strain tpk1, hits give low values",1.01
same,normalized growth,"locus YJL166W, strain qcr8, hits give low values",1
same,normalized growth,"locus YJL187C, strain SWE1, hits give low values",1.01
same,normalized growth,"locus YJR066W, strain TOR1, hits give low values",0.962
same,normalized growth,"locus YKL160W, strain elf1, hits give low values",1
same,normalized growth,"locus YKR026C, strain gcn3, hits give low values",1.01
same,normalized growth,"locus YKR091W, strain srl3, hits give low values",1
same,normalized growth,"locus YLL001W, strain dnm1, hits give low values",1.02
same,normalized growth,"locus YLL026W, hits give low values",1
same,normalized growth,"locus YLL041C, strain sdh2, hits give low values",1.01
same,normalized growth,"locus YLR027C, strain aat2, hits give low values",1.01
same,normalized growth,"locus YLR113W, strain HOG1, hits give low values",1.03
same,normalized growth,"locus YLR221C, strain rsa3, hits give low values",1.01
same,normalized growth,"locus YLR258W, strain gsy2, hits give low values",1.01
same,normalized growth,"locus YLR262C, strain YPT6 (second series), hits give low values",0.962
same,normalized growth,"locus YLR320W, strain mms22, hits give low values",0.854 (active)
same,normalized growth,"locus YLR342W, strain FKS1, hits give low values",1.02
same,normalized growth,"locus YLR357W, strain rsc2, hits give low values",0.994
same,normalized growth,"locus YLR370C, strain arc18, hits give low values",1.02
same,normalized growth,"locus YLR384C, strain iki3, hits give low values",1
same,normalized growth,"locus YML120C, strain ndi1, hits give low values",1.01
same,normalized growth,"locus YMR058W, strain fet3, hits give low values",1.01
same,normalized growth,"locus YMR125W, strain sto1, hits give low values",1.02
same,normalized growth,"locus YMR129W, hits give low values",1.01
same,normalized growth,"locus YMR205C, strain PFK2, hits give low values",1
same,normalized growth,"locus YMR231W, strain pep5, hits give low values",1.02
same,normalized growth,"locus YNL071W, strain lat1, hits give low values",1.02
same,normalized growth,"locus YNL183C, strain NPR1, hits give low values",0.935
same,normalized growth,"locus YNL209W, strain ssb2, hits give low values",1.03
same,normalized growth,"locus YNL248C, strain rpa49, hits give low values",1.01
same,normalized growth,"locus YNL322C, strain KRE1 (second series), hits give low values",1
same,normalized growth,"locus YNR049C, strain mso1, hits give low values",1.01
same,normalized growth,"locus YOR001W, strain rrp6, hits give low values",1.01
same,normalized growth,"locus YOR070C, strain gyp1, hits give low values",1.02
same,normalized growth,"locus YOR080W, strain dia2, hits give low values",0.992
same,normalized growth,"locus YOR083W, strain WHI5, hits give low values",1.01
same,normalized growth,"locus YOR106W, strain vam3, hits give low values",0.994
same,normalized growth,"locus YOR231W, strain MKK1, hits give low values",0.981
same,normalized growth,"locus YOR265W, strain rbl2, hits give low values",1.01
same,normalized growth,"locus YOR270C, strain vph1, hits give low values",1.03
same,normalized growth,"locus YOR290C, strain snf2, hits give low values",0.957
same,normalized growth,"locus YPL051W, strain arl3, hits give low values",1.01
same,normalized growth,"locus YPL078C, strain atp4, hits give low values",1.02
same,normalized growth,"locus YPL106C, strain sse1, hits give low values",0.998
same,normalized growth,"locus YPL240C, strain hsp82, hits give low values",1.01
same,normalized growth,"locus YPL256C, strain CLN2, hits give low values",0.986
